Rows were chosen to be rich in hits. Some 2% of all compounds tested hit in one or more screens of this group.
mut p53 react – mutant p53 pathway reactivation. activation, % at 9.98 µM. SW480 PUMA-promoter luciferase. hit rate 1.5% among 28,000. AID 624151; in the data active = activation above about 52%; inconclusive = no clear call, values can overlap the other calls
STK33 inh – inhibitors of human STK33 kinase; Q9BYT3; ADP-Glo luminescence, MBP substrate; inhibition, % at 12.5 µM; hit rate 0.44% among 27,000; in the data active = inhibition above about 20%; inconclusive = no clear call, values can overlap the other calls
ID4 SMM – ID4 (human) binding. small molecule microarray, Flag-ID4 binding, fluorescence F/B. calls only. hit rate 1.2% among 31,000. AID 624137. P47928; call rule not given here;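 note: a binder raises fluorescence above local background on the spot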
Target sequence (P47928 whole entry, looked up): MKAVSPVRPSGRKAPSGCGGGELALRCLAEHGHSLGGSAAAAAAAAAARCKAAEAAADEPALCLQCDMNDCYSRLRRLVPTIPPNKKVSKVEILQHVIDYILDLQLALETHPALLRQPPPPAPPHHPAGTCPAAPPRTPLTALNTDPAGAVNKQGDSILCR
Active calls of the source: *.

Screening CC(=O)Nc1ccc(S(=O)(=O)N2CCCCC2C)cc1 (configuration not stated) returned STK33 inh 0.
For CCc1ccc(C(Nc2cc(C)ccn2)c2ccc3cccnc3c2O)cc1 (configuration not stated) the results were mut p53 react -43, STK33 inh 7 and ID4 SMM inactive.
O=S(=O)(Nc1ccc(O)c(Sc2nc3ccccc3s2)c1)c1cccc2cccnc12 was read as mut p53 react -16, STK33 inh -5 and ID4 SMM inactive.
`CCc1ccc(OCC(=O)NC(=S)Nc2cccc3nsnc23)cc1` gave mut p53 react -12, STK33 inh 0 and ID4 SMM inactive.
Screening Cc1cccc(OCC(=O)Nc2cccc(-c3nc4cc(C)cc(C)c4o3)c2)c1 returned mut p53 react inconclusive, STK33 inh 3 and ID4 SMM inactive.
`O=c1ccc2ccc(Oc3ncnc4scc(-c5ccc(F)cc5)c34)cc2o1` gave mut p53 react -21 and ID4 SMM inactive.
`Fc1cccc(/C=N/N=C/c2cccc(F)c2)c1` gave mut p53 react 88* and ID4 SMM inactive.
Screening CCCc1c(C(=O)O)c(O)cc2c1C(=O)c1c(O)cccc1C2=O returned mut p53 react -26, STK33 inh -2 and ID4 SMM inactive.
Screening CC(=O)c1cccc(NC(=O)Nc2cccc(S(=O)(=O)N3CCOCC3)c2)c1 returned mut p53 react -13, STK33 inh 3 and ID4 SMM inactive.
For COc1ccc2nc(NC3=NC(c4ccccc4)CC(=O)N3)nc(C)c2c1 (configuration not stated) the results were mut p53 react -8, STK33 inh -1 and ID4 SMM active.
For Cc1cc(C(F)(F)F)c(C#N)c(SCC(=O)Nc2ccc(Cl)cc2)n1 the results were mut p53 react 124*, STK33 inh 1 and ID4 SMM inactive.
`COc1c(O[C@@H]2O[C@H](C(=O)O)[C@@H](O)[C@H](O)[C@H]2O)cc(O)c2c(=O)cc(-c3ccccc3)oc12` gave mut p53 react -79, STK33 inh 0 and ID4 SMM inactive.
For Cc1sc2ncn(CC(=O)Nc3cccc(Cl)c3C)c(=O)c2c1-c1ccccc1 the results were mut p53 react -18, STK33 inh 1 and ID4 SMM inactive.
COc1cc2c(cc1NC(=O)CSc1nnc(N)s1)oc1ccccc12 was read as mut p53 react 117*, STK33 inh 10 and ID4 SMM inactive.
CCn1cc(CNC(=O)c2cc(-c3cccnc3)nc3ccc(Br)cc23)c(C)n1 was read as mut p53 react 0, STK33 inh -5 and ID4 SMM inactive.
`COc1ccc(/C=C/c2cc(O)cc(O[C@@H]3O[C@H](CO)[C@@H](O)[C@H](O)[C@H]3O)c2)cc1` gave mut p53 react 64*, STK33 inh 0 and ID4 SMM inactive.
`COC(=O)c1cccc(-n2c(CCC(=O)O)ccc2-c2ccc(C)cc2)c1` gave mut p53 react 3, STK33 inh -2 and ID4 SMM inactive.
For COc1ccc(-c2cc(=O)c3c(O)cc(O)cc3o2)cc1O the results were STK33 inh 46*.
For CCOC(=O)COc1ccc(-c2nc3c([nH]2)c(=O)n(C)c(=O)n3C)cc1OC the results were mut p53 react -3, STK33 inh -1 and ID4 SMM inactive.
For Cn1c(=O)c(C(=O)NCCCO)c(O)c2ccccc21 the results were mut p53 react 1, STK33 inh 2 and ID4 SMM inactive.
Screening CNC[C@@H]1Oc2ccc(NC(=O)Nc3c(C)noc3C)cc2CC(=O)N([C@@H](C)CO)C[C@@H]1C returned mut p53 react 9, STK33 inh 2 and ID4 SMM inactive.
Cc1nnc(SCc2nc(N)nc(Nc3ccc4ccccc4c3)n2)s1 was read as mut p53 react 97*, STK33 inh 3 and ID4 SMM inactive.
`CNC[C@@H]1Oc2ccc(NC(=O)c3ccncc3)cc2CC(=O)N([C@@H](C)CO)C[C@H]1C` gave mut p53 react 8 and ID4 SMM active.
Screening Cc1ccccc1-c1nc2cc(NC(=O)COc3ccc(Br)cc3)ccc2o1 returned mut p53 react 74*, STK33 inh 5 and ID4 SMM inactive.
Screening COc1cccc(CNc2nc3nc(C)c(Cc4ccccc4)c(=O)n3[nH]2)c1 returned mut p53 react 4, STK33 inh 0 and ID4 SMM active.
Screening O=C1O[C@H](c2ccccc2)[C@H](c2ccccc2)N2[C@H]1[C@@H](C(=O)N1CCN(c3ncccn3)CC1)[C@]1(C(=O)Nc3ccc(C#CC4=CCCCC4)cc31)[C@H]2c1ccccc1OCCO returned STK33 inh 8 and ID4 SMM inactive.
Screening O=c1c(O[C@@H]2O[C@H](CO)[C@H](O)[C@H](O)[C@H]2O)c(-c2cc(O)c(O)c(O)c2)oc2cc(O)cc(O)c12 returned STK33 inh 13 and ID4 SMM inactive.
